ALOX12 inh: inhibitors of human 12S-lipoxygenase ALOX12; P18054; purified 12hLO, xylenol orange hydroperoxide absorbance; Potency, µM (titrated, usually from 108 µM), most hits filed as inhibitors; 1.1% of 580,000 active; AID 1671190
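Purified human 12hLO (150 nM final) in 25 mM Hepes, 0.01% Triton X-100, pH 7.0 was preincubated 15 min at room temperature with compound. Then 40 uM arachidonic acid was added, 30 min. Hydroperoxide was read by Fe-XO absorbance ratio 573/405 nm.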
Eya2 inh: blocks the phosphatase activity of human Eya2; recombinant Eya2, OMFP fluorescence dephosphorylation (OMFP is methylfluorescein phosphate); 0.006% of 330,000 active; AID 488837; O00167; Potency, µM (titrated, usually from 76.9 µM), usual class: inhibitors
Target sequence (O00167 whole entry, looked up): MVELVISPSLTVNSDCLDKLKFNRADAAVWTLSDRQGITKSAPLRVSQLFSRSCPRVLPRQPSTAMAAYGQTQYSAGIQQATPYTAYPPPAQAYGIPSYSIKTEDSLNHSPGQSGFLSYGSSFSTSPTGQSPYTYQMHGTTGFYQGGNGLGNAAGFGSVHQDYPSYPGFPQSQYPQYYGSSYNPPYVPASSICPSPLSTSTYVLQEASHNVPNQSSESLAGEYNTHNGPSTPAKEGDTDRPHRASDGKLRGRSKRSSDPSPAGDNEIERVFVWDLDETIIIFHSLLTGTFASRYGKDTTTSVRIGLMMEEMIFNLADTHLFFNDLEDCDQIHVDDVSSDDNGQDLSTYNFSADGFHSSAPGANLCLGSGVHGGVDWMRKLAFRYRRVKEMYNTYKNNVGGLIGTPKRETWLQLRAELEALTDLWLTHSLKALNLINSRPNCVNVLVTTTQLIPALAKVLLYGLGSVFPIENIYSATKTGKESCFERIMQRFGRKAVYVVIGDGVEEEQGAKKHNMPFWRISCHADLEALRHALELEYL
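Eya2 protein (added as 0.2 uM solution) was preincubated with compound for 10 min at ambient temperature in 50 mM HEPES pH 7.5, 50 mM NaCl, 5 uM MgCl2, 0.05% BSA, 1 mM DTT. OMFP (added at 50 uM) then reacted 10 min; fluorescence read at 485/525 nm.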
USP2a block: blocks human ubiquitin-specific protease USP2a | O75604 | USP2 core, Ub-CHOP2 coupled fluorogenic reporter, 485/531 | Potency, µM (highest dose often 38.3 µM), most hits filed as inhibitors | 0.01% of 330,000 active | AID 463254
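USP2 core (10nM final) preincubated 30min RT with compound in 20mM Tris-HCl pH 8.0, 2mM CaCl2, 2mM beta-mercaptoethanol, 0.05% CHAPS; 25nM Ub-CHOP2 plus 25nM reporter substrate added, fluorescence (Ex485/Em531) read after 60min.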
TSG101-PTAP inh: blocks PTAP/TSG101 interaction to inhibit HIV-1 budding. Fluorescence polarization, FITC-PTAP peptide / Tsg101 binding. 340,000 tested, under 10 active. Potency, µM (top dose mostly 115 µM), hits mostly inhibitors; active = well fitted inhibition curve with a large enough effect in the main read-out, with a control signal flat, not every such curve was filed as active; inconclusive = small, poorly fitted or top-dose-only effect, or effect the other way, or a change in a side signal; inactive = no such curve, though single readings can be large or run the other way
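Compounds were pin-transferred onto Tsg101 binding domain (10 uM final) in HEPES pH 7.5 buffer, then FITC-PTAP peptide was added at 50 nM final. After 20 min at RT, polarization reported peptide displacement across a qHTS concentration series.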
Large screens that a line does not name were inactive; ! = repeats disagree. Compounds with a hit are over-represented: about 1.1% of the library has one in this group of screens. Unless noted, calls come from the whole dose curve; as a rule, active = well fitted curve in the direction sought with a large enough effect; inconclusive = small, poorly fitted or top-dose-only effect, or another doubt; inactive = no such curve, though single readings can be large; an effect the other way counts as inactive or inconclusive.

O=C(COc1ccccc1)NC(=S)Nc1cccc2c(O)cccc12	ALOX12 inh 44.7µM (no result: Eya2 inh, USP2a block, TSG101-PTAP inh)
CC(C)(C)c1ccc(C(=O)NC(=S)NNC(=O)COc2ccccc2)cc1	ALOX12 inh 31.6µM
O=C(Nc1cccnc1)Nc1ccc(Cl)cc1Cl	ALOX12 inh 25µM
Cc1ccc(NC(=S)NC2CCSc3ccccc32)cc1C (stereo unspecified)	ALOX12 inh 44.7µM
COc1cc2ncnc(Nc3ccc(Cl)cc3F)c2cc1OC	ALOX12 inh 20µM (no result: Eya2 inh, USP2a block, TSG101-PTAP inh)
O=C(SCc1c(O)c2ccccc2oc1=O)c1ccccc1	ALOX12 inh 28µM (no result: Eya2 inh, USP2a block, TSG101-PTAP inh)
C[C@]1(OC(=O)/C=C/c2ccccc2)C[C@@H](O)[C@]2(O)C=CO[C@@H](O[C@@H]3O[C@H](CO)[C@@H](O)[C@H](O)[C@H]3O)[C@@H]21	none
CC1(c2ccccc2)N(Cc2ccc(O)cc2)C(=O)OC12CCN(Cc1c[nH]c3ccccc13)CC2 (stereo unspecified)	ALOX12 inh 45µM (no result: Eya2 inh, USP2a block, TSG101-PTAP inh)
CCOC(=O)C1CCCN(Cc2ccc(OCc3ccccc3)c(OC)c2)C1 (stereo unspecified)	ALOX12 inh 0.56µM
COc1ccc(C(=O)O)cc1NC(=S)NC(=O)C(c1ccccc1)c1ccccc1	ALOX12 inh 35.5µM
Cc1cc(C)c(NC(=O)C2=Cc3sc4c(c3CS2)CCCC4)c(C)c1	ALOX12 inh 28.2µM (no result: Eya2 inh, USP2a block, TSG101-PTAP inh)
COc1cc(CN2CCCC(C(=O)N3CCc4ccccc4C3)C2)cc(OC)c1OC (stereo unspecified)	ALOX12 inh inconclusive
CC1CCCC(C)N1S(=O)(=O)c1ccc(Cl)cc1 (stereo unspecified)	none
O=C1NC(=NC2CCCCC2)C2(CCCN(CC3CC3)C2)N1c1cc(F)cc(F)c1 (stereo unspecified)	none (no result: Eya2 inh, USP2a block, TSG101-PTAP inh)
CC(=O)NC1C(=O)N(CCN2CCOCC2)c2ccc(C)cc21 (stereo unspecified)	none (no result: ALOX12 inh)
FC(F)(F)c1cccc(/C=N/Nc2ccc(Cl)cc2)c1	ALOX12 inh 7.1µM (no result: Eya2 inh, USP2a block, TSG101-PTAP inh)
COC(=O)C1=C(C)Nc2[nH]c(=S)[nH]c(=O)c2C1c1ccc(OC)cc1 (stereo unspecified)	ALOX12 inh 25.1µM
Cc1ccc(NC(=O)CN(C)S(=O)(=O)c2ccc3[nH]c(=O)oc3c2)c(C)c1	ALOX12 inh inconclusive
COc1ccc(OCC(=O)Nc2ccc3oc(-c4cccc(F)c4)nc3c2)cc1	none (no result: Eya2 inh, USP2a block, TSG101-PTAP inh)
Cc1nnc(N/N=C/c2cccc(C(F)(F)F)c2)n1N	none
CC(C)/C=C1\CC/C(=C\c2ccc(N(C)C)cc2)C1=O	TSG101-PTAP inh inconclusive
COc1cccc(N2C(=O)OCC23CCN(Cc2c[nH]c4ccccc24)C3)c1 (stereo unspecified)	none (no result: Eya2 inh, USP2a block, TSG101-PTAP inh)
CCc1nc2ccccc2n1CCCCOc1ccccc1C	ALOX12 inh 40µM (no result: Eya2 inh, USP2a block, TSG101-PTAP inh)
CC(C)Cc1ccc(CN2C(C)C(=O)N(Cc3cn(Cc4ccco4)nn3)CCS2(=O)=O)cc1 (stereo unspecified)	ALOX12 inh 14µM (no result: Eya2 inh, USP2a block, TSG101-PTAP inh)
CCN1CCN(c2ccc3cc(S(=O)(=O)N4CCOCC4)ccc3n2)CC1	ALOX12 inh 1.8µM (no result: Eya2 inh, USP2a block, TSG101-PTAP inh)
C#CCN(C[C@H]1[C@H](OC(=O)NC2CC2)[C@H](OC(=O)NC2CC2)C[C@H]2C(=O)N(c3ccccc3)C(=O)[C@@H]12)S(=O)(=O)c1ccc(C)cc1	none (no result: Eya2 inh, USP2a block, TSG101-PTAP inh)
CN1CCN(c2ccc(-c3cc4c(ccn4C)c(C(=O)NCc4cccnc4)n3)cc2)CC1	none (no result: Eya2 inh, USP2a block, TSG101-PTAP inh)
CC1C(=O)N(Cc2cn(Cc3ccco3)nn2)CCS(=O)(=O)N1Cc1ccc(-c2ccc(Cl)c(Cl)c2)cc1 (stereo unspecified)	none (no result: Eya2 inh, USP2a block, TSG101-PTAP inh)
O=[N+]([O-])c1cc(C(F)(F)F)ccc1NCCCCNS(=O)(=O)c1ccc(Cl)cc1	ALOX12 inh inconclusive
O=[N+]([O-])c1ccccc1N=Nc1ccc(O)cc1O	ALOX12 inh inconclusive (no result: Eya2 inh, USP2a block)
CCN1CCN(C(c2ccc(C(F)(F)F)cc2)c2ccc3cccnc3c2O)CC1 (stereo unspecified)	ALOX12 inh 8.91µM
COc1ccc(S(=O)(=O)N(CCc2ccccc2)CC(=O)NC(C)C)cc1	ALOX12 inh 32µM
CC(C)(C)c1ccc(OCC(=O)NNC(=O)CCc2ccccc2)cc1	none
CN(Cc1ccc(-c2ccc(Cl)cc2)o1)C(=O)CSc1nnc(C2CC2)n1C	none (no result: Eya2 inh, USP2a block, TSG101-PTAP inh)
NNc1ccccc1Br	ALOX12 inh 8.9µM (no result: Eya2 inh, USP2a block, TSG101-PTAP inh)
COc1ccc(C(=O)NC(=S)NNC(=O)c2ccc(C)cc2)cc1	ALOX12 inh inconclusive (no result: Eya2 inh, USP2a block)
O=C(O)c1ccc(NC(=S)NC(=O)C(c2ccccc2)c2ccccc2)cc1	ALOX12 inh inconclusive
CC(C)NC(=O)C[C@@H]1O[C@H](CNC(=O)C2CC2)[C@@H](O)[C@H]1O	ALOX12 inh 56µM (no result: Eya2 inh, USP2a block, TSG101-PTAP inh)
CCOC(=O)/C(C)=C1\NC(C)(C)Cc2ccccc21	ALOX12 inh 15.8µM
C=CCc1ccccc1OCC(=O)OCCNC(=O)c1cccnc1	ALOX12 inh 40µM
COc1ccccc1CNC(=O)C[C@@H]1CCNC[C@@H]1Cc1cc(C(C)(C)C)on1	none (no result: Eya2 inh, USP2a block, TSG101-PTAP inh)
Cc1ccc2sc(N(CCCN(C)C)C(=O)c3ccc(S(=O)(=O)N(C)Cc4ccccc4)cc3)nc2c1C	ALOX12 inh 28.2µM
O=C1NC(=S)SC1=Cc1ccccc1Cl	ALOX12 inh inconclusive (no result: Eya2 inh, USP2a block)
CNC(=O)CCn1ncc2cc(OC3CCc4cccc(-c5ccc(O)c(F)c5)c43)ccc21 (stereo unspecified)	ALOX12 inh 50µM (no result: Eya2 inh, USP2a block, TSG101-PTAP inh)
O=c1[nH]c(=S)[nH]nc1Cc1ccc(Cl)c(Cl)c1	ALOX12 inh 6.3µM
c1cncc(-c2ccc3ncnc(NCc4cccs4)c3c2)c1	none
